# Reference: the supplement of paper PMC8728848
# About 410 targets per protein were measured; listed, in parts, are those with the strongest signals and a random draw of the rest.
# B1: AT5G01260(PC)(40) (Arabidopsis thaliana), Q9LFB0 (protein)
# chain: MIGIGRTLTSSSPSKIILEDLPPGIYRYGTEIFTSVPRKTFHHIKFLRLDSAQSSRILKPVPLRSSSIKDSQVNVEDEEIEASNKTVRVRFQLRKECVFGEHFFIVGDDPVFGGLWDPETALPLNWSDGNVWTVDLDLPVGRLVEFKLLLKAQTGEILWQPGPNRALETWETNKTIRICEDWDNADLQMMIEEDFVPYTNISSIGSEDEDEVLGSVQQNSSVVAVENAGYVSDESAQNSSFSIQSEKTMEPSNGALTAREVIKEAMFTEEESPVLVPGLIPLSDLDNEQVEVINEGKAETFPEVDKKQEPKAERNKKAKVKAISLFEKSEQEAVKSVEQRQYNAVEEEQQRLETEPLGTPDVLFENDIQWGRRTLYKLLSNFRLF
# Key:
# Experiment in all cases: glycan array binding signal (z-score within array); higher = stronger binding
# Details in all cases: glycan notation: IUPAC condensed, linker removed
# [1] = target: Fuc(a1-2)Gal(b1-3)GalNAc(b1-3)Gal
# Summary of the method: (§1)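 Negative Z-scores can be read as non-binding. The Z-score is calculated within each array and then averaged across arrays of one protein sequence at different concentrations or buffers and across linkers. Arrays, 3228 in all, were curated from the Consortium for Functional Glycomics database and kept only where the protein sequence was available.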
# Fuc(a1-2)Gal(b1-3)GlcNAc = target: Fuc(a1-2)Gal(b1-3)GlcNAc
# Summary of the method: as §1
# [2] = target: Fuc(a1-2)Gal(b1-3)GlcNAc(b1-3)[Gal(b1-4)GlcNAc(b1-6)]Gal(b1-4)Glc
# Summary of the method: as §1
# [3] = target: Fuc(a1-2)Gal(b1-4)GlcNAc(b1-3)Gal(b1-4)GlcNAc(b1-3)Gal(b1-4)GlcNAc
# Summary of the method: as §1
# [4] = target: Fuc(a1-2)Gal(b1-4)[Fuc(a1-3)]GlcNAc
# Summary of the method: as §1
# [5] = target: Fuc(a1-2)Gal(b1-4)[Fuc(a1-3)]GlcNAc(b1-2)[Fuc(a1-2)Gal(b1-4)[Fuc(a1-3)]GlcNAc(b1-4)]Man(a1-3)[Fuc(a1-2)Gal(b1-4)[Fuc(a1-3)]GlcNAc(b1-2)Man(a1-6)]Man(b1-4)GlcNAc(b1-4)GlcNAc
# Summary of the method: as §1
# [6] = target: Fuc(a1-2)[Gal(a1-3)]Gal(b1-3)GlcNAc
# Summary of the method: as §1
# [7] = target: Fuc(a1-2)[Gal(a1-3)]Gal(b1-4)GlcNAc(b1-2)Man
# Summary of the method: as §1
# [8] = target: Fuc(a1-2)[Gal(a1-3)]Gal(b1-4)GlcNAc(b1-6)GalNAc
# Summary of the method: as §1
# [9] = target: Fuc(a1-2)[GalNAc(a1-3)]Gal(b1-4)GlcNAc(b1-2)Man(a1-3)[Fuc(a1-2)[GalNAc(a1-3)]Gal(b1-4)GlcNAc(b1-2)Man(a1-6)]Man(b1-4)GlcNAc(b1-4)GlcNAc
# Summary of the method: as §1
# [10] = target: Fuc(a1-2)[GalNAc(a1-3)]Gal(b1-4)GlcNAc(b1-6)GalNAc
# Summary of the method: as §1
# [11] = target: Fuc(a1-2)[GalNAc(a1-3)]Gal(b1-4)[Fuc(a1-3)]GlcNAc(b1-3)GalNAc
# Summary of the method: as §1
# [12] = target: Fuc(a1-3)[Gal(b1-4)]GlcNAc(b1-3)Gal(b1-3)[Fuc(a1-4)]GlcNAc
# Summary of the method: as §1
# [13] = target: Fuc(a1-3)[Gal(b1-4)]GlcNAc(b1-3)Gal(b1-4)[Fuc(a1-3)]GlcNAc
# Summary of the method: as §1
# [14] = target: Fuc(a1-3)[Gal(b1-4)]GlcNAc(b1-3)Gal(b1-4)[Fuc(a1-3)]GlcNAc(b1-3)Gal(b1-4)[Fuc(a1-3)]GlcNAc
# Summary of the method: as §1
# [15] = target: Fuc(a1-3)[GalNAc(b1-4)]GlcNAc
# Summary of the method: as §1
# [16] = target: Gal(a1-3)Gal(b1-3)[Fuc(a1-4)]GlcNAc(b1-2)Man(a1-3)[Gal(a1-3)Gal(b1-3)[Fuc(a1-4)]GlcNAc(b1-2)Man(a1-6)]Man(b1-4)GlcNAc(b1-4)GlcNAc
# Summary of the method: as §1
# [17] = target: Gal(a1-3)Gal(b1-4)GlcNAc(b1-6)GalNAc
# Summary of the method: as §1
# Gal(a1-3)GalNAc = target: Gal(a1-3)GalNAc
# Summary of the method: as §1
# [18] = target: Gal(a1-3)[Gal(a1-4)]Gal(b1-4)GlcNAc
# Summary of the method: as §1
# Gal(a1-4)Gal(b1-4)Glc = target: Gal(a1-4)Gal(b1-4)Glc
# Summary of the method: as §1
# [19] = target: Gal(b1-3)GalNAc(b1-4)Gal(b1-4)Glc
# Summary of the method: as §1
# [20] = target: Gal(b1-3)GlcNAc(b1-2)Man(a1-3)[Gal(b1-3)GlcNAc(b1-2)Man(a1-6)]Man(b1-4)GlcNAc(b1-4)GlcNAc
# Summary of the method: as §1
# [21] = target: Gal(b1-3)GlcNAc(b1-6)[Gal(b1-3)]GalNAc
# Summary of the method: as §1
# Gal(b1-3)GlcNAc6S = target: Gal(b1-3)GlcNAc6S
# Summary of the method: as §1
# [22] = target: Gal(b1-3)[Fuc(a1-4)]GlcNAc(b1-2)Man(a1-3)[Gal(b1-3)[Fuc(a1-4)]GlcNAc(b1-2)Man(a1-6)]Man(b1-4)GlcNAc(b1-4)[Fuc(a1-6)]GlcNAc
# Summary of the method: as §1
# [23] = target: Gal(b1-3)[GlcNAc(b1-6)]GalNAc
# Summary of the method: as §1
# [24] = target: Gal(b1-4)GalNAc(a1-3)[Fuc(a1-2)]Gal(b1-4)GlcNAc
# Summary of the method: as §1
# Gal(b1-4)GlcNAc = target: Gal(b1-4)GlcNAc
# Summary of the method: as §1
# [25] = target: Gal(b1-4)GlcNAc(b1-2)Man(a1-3)[GlcNAc(b1-2)Man(a1-6)]Man(b1-4)GlcNAc(b1-4)GlcNAc
# Summary of the method: as §1
# [26] = target: Gal(b1-4)GlcNAc(b1-2)[Gal(b1-4)GlcNAc(b1-4)]Man(a1-3)[GlcNAc(b1-4)][Gal(b1-4)GlcNAc(b1-2)[Gal(b1-4)GlcNAc(b1-6)]Man(a1-6)]Man(b1-4)GlcNAc(b1-4)GlcNAc
# Summary of the method: as §1
# [27] = target: Gal(b1-4)GlcNAc(b1-2)[Gal(b1-4)GlcNAc(b1-6)]Man(a1-6)[Gal(b1-4)GlcNAc(b1-2)Man(a1-3)]Man(b1-4)GlcNAc(b1-4)GlcNAc
# Summary of the method: as §1
# [28] = target: Gal(b1-4)GlcNAc(b1-2)[Gal(b1-4)GlcNAc(b1-6)]Man(a1-6)[Gal(b1-4)GlcNAc(b1-2)Man(a1-3)]Man(b1-4)GlcNAc(b1-4)[Fuc(a1-6)]GlcNAc
# Summary of the method: as §1
# [29] = target: Gal3S(b1-4)[Fuc(a1-3)]Glc6S
# Summary of the method: as §1
# Gal6S(b1-3)GlcNAc6S = target: Gal6S(b1-3)GlcNAc6S
# Summary of the method: as §1
# [30] = target: GalNAc(a1-3)GalNAc(b1-3)Gal(a1-4)Gal(b1-4)Glc
# Summary of the method: as §1
# [31] = target: GalNAc(b1-3)Gal(a1-4)Gal(b1-4)GlcNAc
# Summary of the method: as §1
# [32] = target: GalNAc(b1-3)Gal(a1-6)Gal(b1-4)Glc
# Summary of the method: as §1
# GalNAc(b1-4)GlcNAc = target: GalNAc(b1-4)GlcNAc
# Summary of the method: as §1
# [33] = target: GlcNAc(a1-4)Gal(b1-4)GlcNAc(b1-3)Gal(b1-4)Glc
# Summary of the method: as §1
# [34] = target: GlcNAc(b1-2)Man(a1-3)[GlcNAc(b1-2)Man(a1-6)]Man(b1-4)GlcNAc(b1-4)GlcNAc
# Summary of the method: as §1
# [35] = target: GlcNAc(b1-3)Gal(b1-4)GlcNAc(b1-3)Gal(b1-4)GlcNAc(b1-2)[GlcNAc(b1-3)Gal(b1-4)GlcNAc(b1-3)Gal(b1-4)GlcNAc(b1-6)]Man(a1-6)[GlcNAc(b1-3)Gal(b1-4)GlcNAc(b1-3)Gal(b1-4)GlcNAc(b1-2)Man(a1-3)]Man(b1-4)GlcNAc(b1-4)[Fuc(a1-6)]GlcNAc
# Summary of the method: as §1
# [36] = target: GlcNAc(b1-4)[GlcNAc(b1-6)]GalNAc
# Summary of the method: as §1
# [37] = target: GlcNAc6S(b1-3)Gal(b1-4)GlcNAc
# Summary of the method: as §1
# Neu5Ac(a2-3)Gal = target: Neu5Ac(a2-3)Gal
# Summary of the method: as §1
# [38] = target: Neu5Ac(a2-3)Gal(b1-3)GlcNAc(b1-2)Man
# Summary of the method: as §1
# [39] = target: Neu5Ac(a2-3)Gal(b1-3)[Neu5Ac(a2-6)]GalNAc
# Summary of the method: as §1
# [40] = target: Neu5Ac(a2-3)Gal6S(b1-4)GlcNAc
# Summary of the method: as §1
# Neu5Ac(a2-3)GalNAc = target: Neu5Ac(a2-3)GalNAc
# Summary of the method: as §1
# [41] = target: Neu5Ac(a2-6)Gal(b1-4)GlcNAc(b1-2)Man(a1-6)[Gal(b1-4)GlcNAc(b1-2)Man(a1-3)]Man(b1-4)GlcNAc(b1-4)GlcNAc
# Summary of the method: as §1
# [42] = target: Neu5Ac(a2-6)Gal(b1-4)GlcNAc(b1-3)Gal(b1-4)GlcNAc(b1-2)Man(a1-3)[Neu5Ac(a2-6)Gal(b1-4)GlcNAc(b1-3)Gal(b1-4)GlcNAc(b1-2)Man(a1-6)]GalNAc
# Summary of the method: as §1
# [43] = target: Neu5Ac(a2-6)Gal(b1-4)GlcNAc(b1-3)Gal(b1-4)[Fuc(a1-3)]GlcNAc(b1-3)Gal(b1-4)[Fuc(a1-3)]GlcNAc
# Summary of the method: as §1
# [44] = target: Neu5Ac(a2-6)Gal(b1-4)GlcNAc(b1-3)[Neu5Ac(a2-6)Gal(b1-4)GlcNAc(b1-6)]GalNAc
# Summary of the method: as §1
# [45] = target: Neu5Ac(a2-8)Neu5Ac(a2-8)Neu5Ac
# Summary of the method: as §1
# Neu5Ac(b2-6)GalNAc = target: Neu5Ac(b2-6)GalNAc
# Summary of the method: as §1
# [46] = target: Neu5Gc(a2-3)Gal(b1-3)GlcNAc
# Summary of the method: as §1
binder,measurement,setting,value
B1,glycan array binding signal (z-score),[1],-0.3
same,glycan array binding signal (z-score),Fuc(a1-2)Gal(b1-3)GlcNAc,-0.85
same,glycan array binding signal (z-score),[2],-0.343
same,glycan array binding signal (z-score),[3],-0.994
same,glycan array binding signal (z-score),[4],-0.291
same,glycan array binding signal (z-score),[5],0.175
same,glycan array binding signal (z-score),[6],0.172
same,glycan array binding signal (z-score),[7],-0.675
same,glycan array binding signal (z-score),[8],-0.256
same,glycan array binding signal (z-score),[9],-0.648
same,glycan array binding signal (z-score),[10],-0.387
same,glycan array binding signal (z-score),[11],7.04
same,glycan array binding signal (z-score),[12],0.431
same,glycan array binding signal (z-score),[13],-0.975
same,glycan array binding signal (z-score),[14],1.89
same,glycan array binding signal (z-score),[15],1.78
same,glycan array binding signal (z-score),[16],0.054
same,glycan array binding signal (z-score),[17],-0.159
same,glycan array binding signal (z-score),Gal(a1-3)GalNAc,2.32
same,glycan array binding signal (z-score),[18],9.44
same,glycan array binding signal (z-score),Gal(a1-4)Gal(b1-4)Glc,1.85
same,glycan array binding signal (z-score),[19],2.16
same,glycan array binding signal (z-score),[20],0.891
same,glycan array binding signal (z-score),[21],-0.659
same,glycan array binding signal (z-score),Gal(b1-3)GlcNAc6S,0.146
same,glycan array binding signal (z-score),[22],0.147
same,glycan array binding signal (z-score),[23],0.411
same,glycan array binding signal (z-score),[24],-0.618
same,glycan array binding signal (z-score),Gal(b1-4)GlcNAc,0.708
same,glycan array binding signal (z-score),[25],-0.702
same,glycan array binding signal (z-score),[26],-0.552
same,glycan array binding signal (z-score),[27],0.037
same,glycan array binding signal (z-score),[28],0.414
same,glycan array binding signal (z-score),[29],4.34
same,glycan array binding signal (z-score),Gal6S(b1-3)GlcNAc6S,-0.529
same,glycan array binding signal (z-score),[30],-0.513
same,glycan array binding signal (z-score),[31],2.47
same,glycan array binding signal (z-score),[32],-0.39
same,glycan array binding signal (z-score),GalNAc(b1-4)GlcNAc,8.76
same,glycan array binding signal (z-score),[33],-0.389
same,glycan array binding signal (z-score),[34],-0.443
same,glycan array binding signal (z-score),[35],0.144
same,glycan array binding signal (z-score),[36],0.541
same,glycan array binding signal (z-score),[37],1.26
same,glycan array binding signal (z-score),Neu5Ac(a2-3)Gal,-0.106
same,glycan array binding signal (z-score),[38],-0.011
same,glycan array binding signal (z-score),[39],-0.391
same,glycan array binding signal (z-score),[40],-0.571
same,glycan array binding signal (z-score),Neu5Ac(a2-3)GalNAc,-0.206
same,glycan array binding signal (z-score),[41],-0.165
same,glycan array binding signal (z-score),[42],0.243
same,glycan array binding signal (z-score),[43],-0.054
same,glycan array binding signal (z-score),[44],0.077
same,glycan array binding signal (z-score),[45],-0.58
same,glycan array binding signal (z-score),Neu5Ac(b2-6)GalNAc,-0.728
same,glycan array binding signal (z-score),[46],-0.145
